PubChem BioAssay (NCATS)
Results filed as inconclusive are left out. A call without a number means that no potency is given here. Calls of active or inactive are those of the source. Unless noted, calls come from the whole dose curve; as a rule, active = well fitted cell-killing curve with a large enough effect; inconclusive = small, poorly fitted or top-dose-only effect; inactive = flat fitted curve, though single readings scatter.

Columns and labels:
[1] = Cell Viability - LYMP2-002 (AID 977); note: potency is the fitted concentration of half-maximal effect
Summary of the method: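 Human lymphoblastoid cells, 2500/well, complete medium; 5 h 37 C settle; compound 24 h 37 C; CellTiter-Glo, 30 min RT; luminescence. Decrease in ATP = cytotoxicity; AC50 via Hill equation.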

[2] = Cell Viability - LYMP2-006 (AID 978); note: nearly all actives have a fitted effect of over 60% in size; note: potency is the fitted concentration of half-maximal effect
Summary of the method: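 Potency values are Hill-fit AC50s for decreases in intracellular ATP (CellTiter-Glo luminescence). LYMP2-006 lymphoblastoid cells, 2500 per well, were exposed to compound in complete culture medium for 24 hr at 37 C.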

[3] = Cell Viability - LYMP2-007 (AID 979);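 note: cells exposed to compound for 24 h before reading; nearly all actives have a fitted effect of over 60% in size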; note: potency is the fitted concentration of half-maximal effect
Summary of the method: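 Cells are seeded at 2500 per well and rested 5 hr. Compounds are then added over a concentration series for 24 hr at 37 C. CellTiter-Glo is added for 30 min at room temperature before luminescence reading.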

[4] = Cell Viability - LYMP2-008 (AID 980); note: nearly all actives have a fitted effect of over 60% in size; note: potency is the fitted concentration of half-maximal effect
Summary of the method: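 Cells seeded at 2500/well and rested 5 hr at 37 C; compounds added over a concentration range and incubated 24 hr at 37 C; CellTiter-Glo added, 30 min at room temperature; luminescence read and AC50 fitted with Hill model.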

[5] = Cell Viability - LYMP2-010 (AID 981); note: nearly all actives have a fitted effect of over 55% in size; note: potency is the fitted concentration of half-maximal effect
Summary of the method: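 Steps: seed 2500 LYMP2-010 cells per well; incubate 5 hr at 37 C; add compound; incubate 24 hr at 37 C; add CellTiter-Glo, wait 30 min at room temperature; read luminescence. Concentration-response fitted to Hill equation for AC50.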

[6] = Cell Viability - LYMP2-012 (AID 982);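 note: cellular ATP by luciferase luminescence where a drop means cytotoxicity; cells exposed to compound for one day before reading; nearly all actives have a fitted effect of over 55% in size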; note: potency is the fitted concentration of half-maximal effect
[7] = Cell Viability - LYMP2-014 (AID 983); note: nearly all actives have a fitted effect of over 50% in size; note: potency is the fitted concentration of half-maximal effect
Summary of the method: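 Cells are plated at 2500/well and left 5 hr at 37 C. Compounds are added across a concentration range and incubated 24 hr at 37 C in complete medium. CellTiter-Glo is added, and luminescence is read after 30 min at room temperature.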

[8] = Cell Viability - LYMP2-016 (AID 984); note: nearly all actives have a fitted effect of over 55% in size; note: potency is the fitted concentration of half-maximal effect
Summary of the method: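 Cytotoxicity was scored by luminescent ATP content (CellTiter-Glo) after 24 h compound exposure at 37 C of a human lymphoblastoid line at 2500 cells/well. Concentration-response data were fitted to the Hill equation for AC50.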

[9] = Cell Viability - LYMP2-018 (AID 985);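 note: compound exposure lasted 24 hr at 37 °C; nearly all actives have a fitted effect of over 50% in size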; note: potency is the fitted concentration of half-maximal effect
Summary of the method: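 Seed 2500 lymphoblastoid cells per well, incubate 5 hr at 37 C, add compound and incubate 24 hr at 37 C, add CellTiter-Glo, wait 30 min at room temperature, then read luminescence.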

[10] = Cell Viability - LYMP2-020 (AID 986); note: nearly all actives have a fitted effect of over 55% in size; note: potency is the fitted concentration of half-maximal effect
Summary of the method: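 Seed 2500 cells per well and incubate 5 hr at 37 C. Add compounds at a concentration series and incubate 24 hr at 37 C. Add CellTiter-Glo, wait 30 min at RT, read luminescence, and fit a Hill curve for AC50.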

[11] = Cell Viability - LYMP2-022 (AID 987); note: nearly all actives have a fitted effect of over 55% in size; note: potency is the fitted concentration of half-maximal effect
Summary of the method: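 Cells were seeded at 2500 per well, rested 5 hr at 37 C, and treated with titrated compounds for 24 hr at 37 C. Cellular ATP was then quantified by luciferase luminescence, and AC50 values were derived from Hill-modelled concentration-response curves.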

[12] = Cell Viability - LYMP2-024 (AID 988); note: nearly all actives have a fitted effect of over 60% in size; note: potency is the fitted concentration of half-maximal effect
Summary of the method: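 qHTS cytotoxicity, human lymphoblastoid line, complete medium; 24 h cpd treatment, 37 C; CellTiter-Glo ATP luminescence readout; tetraoctylammonium bromide positive control; AC50 via Hill fit.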

[13] = Cell Viability - LYMP2-026 (AID 989); note: nearly all actives have a fitted effect of over 50% in size
Summary of the method: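 Cells are seeded at 2500 per well and held 5 hr at 37 C. Compounds are added in concentration series for 24 hr, then CellTiter-Glo reagent is applied and luminescence read.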

[14] = Cell Viability - LYMP1-002 - Assay at 24 hr (AID 993)
Summary of the method: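 Acute toxicity is measured as concentration-dependent loss of cellular ATP in a human lymphoblastoid line (Coriell LYMP1-002) after 24 h treatment in complete medium. ATP is quantified by luciferase luminescence and AC50 derived by Hill modelling.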

[15] = qHTS Assay for Identification of Small Molecule Inducers of Hypoxia Response (AID 2120; active = well fitted curve in the direction sought with a large enough effect in the signal ratio, with a control signal flat, not every such curve was filed as active; the % refers to the signal ratio)
Summary of the method: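 Cell-based qHTS for reporter induction: hypoxia response element controlled beta-lactamase in ME-180 cells. Compounds incubated 17 h at 37 degrees C; activity from blue/green (460/530 nm) ratio, inducers ranked by AC50.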

[16] = Cell Viability - LYMP1-002 - Assay at 40 hr (AID 994); note: nearly all actives have a fitted effect of over 60% in size
Summary of the method: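 Cells are plated at 2500 per well and rested 5 hr at 37 C. Compounds are added and incubated 40 hr at 37 C. CellTiter-Glo reagent is added for 30 min at room temperature before luminescence is read.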

Structure (SMILES)	Potency [1]	Potency [2]	Potency [3]	Potency [4]	Potency [5]	Potency [6]	Potency [7]	Potency [8]	Potency [9]	Potency [10]	Potency [11]	Potency [12]	outcome [13]	Potency [14]	outcome [15]	Potency [16]
CCCCOCCOCCOCCCC	inactive	inactive	inactive	inactive	inactive	inactive	inactive	inactive	inactive	inactive	inactive	inactive	inactive	inactive	inactive	
NS(=O)(=O)O	inactive	inactive	inactive	inactive	inactive	inactive	inactive	inactive	inactive	inactive	inactive	inactive	inactive	inactive	inactive	inactive
Cc1cc(C2(c3cc(C)c(O)cc3C)OS(=O)(=O)c3ccccc32)c(C)cc1O	inactive	inactive	inactive	inactive	inactive	inactive	inactive	inactive	inactive	inactive	inactive	inactive	inactive	inactive	inactive	inactive
Cc1ccc2c(c1[N+](=O)[O-])C(=O)c1ccccc1C2=O	inactive	inactive	inactive	inactive	inactive	inactive	inactive	inactive	inactive	inactive	inactive		inactive	inactive	inactive	inactive
O=C1OC(=O)c2c(Cl)c(Cl)c(Cl)c(Cl)c21	inactive	inactive	inactive	inactive		inactive	inactive	inactive	inactive	inactive	inactive	inactive	inactive		inactive	
CCC1CO1 (stereo not drawn)	inactive	inactive	inactive	inactive	inactive	inactive	inactive	inactive	inactive	inactive	inactive	inactive	inactive	inactive	inactive	inactive
c1ccc2n[nH]nc2c1	inactive	inactive	inactive	inactive	inactive	inactive	inactive	inactive	inactive	inactive	inactive	inactive	inactive	inactive	inactive	inactive
CC1(N)CCC(C(C)(C)N)CC1 (stereo not drawn)	inactive	inactive	inactive	inactive		inactive	inactive	inactive	inactive	inactive	inactive	inactive	inactive	inactive	inactive	inactive
CC(C)C(C)C	inactive	inactive	inactive	inactive	inactive	inactive	inactive	inactive		inactive	inactive	inactive	inactive	inactive	inactive	inactive
O=C(O)c1cccc([N+](=O)[O-])c1	inactive	inactive	inactive	inactive	inactive	inactive	inactive	inactive		inactive	inactive	inactive	inactive	inactive	inactive	inactive
O=CNc1ccccc1	inactive	inactive	inactive		inactive	inactive	inactive	inactive	inactive	inactive	inactive	inactive	inactive	inactive	inactive	inactive
CCCCC/C=C/C=C/C=O	50.1 µM (active)	50.1 µM (active)	39.8 µM (active)	39.8 µM (active)	39.8 µM (active)	50.1 µM (active)	50.1 µM (active)	50.1 µM (active)	79.4 µM (active)	39.8 µM (active)	50.1 µM (active)	50.1 µM (active)		inactive	inactive	inactive
C=CCn1c(=O)n(CC=C)c(=O)n(CC=C)c1=O	inactive	inactive	inactive	inactive	inactive	inactive	inactive	inactive	inactive	inactive	inactive	inactive	inactive		inactive	inactive
Cc1ccc(Cl)cc1N	inactive	inactive	inactive	inactive		inactive	inactive	inactive		inactive	inactive	inactive	inactive	inactive	inactive	inactive
Cc1cccc(C)c1[N+](=O)[O-]	inactive	inactive	inactive	inactive	inactive	inactive	inactive	inactive	inactive	inactive	inactive	inactive	inactive	inactive	inactive	inactive
ON=C1CCCCC1	inactive	inactive	inactive	inactive	inactive	inactive	inactive	inactive	inactive	inactive	inactive	inactive	inactive	inactive	inactive	inactive
CC(O)CC(C)O (stereo not drawn)	inactive	inactive	inactive	inactive		inactive	inactive	inactive	inactive	inactive	inactive	inactive	inactive	inactive	inactive	inactive
O=C1OC(=O)c2c(Br)c(Br)c(Br)c(Br)c21	inactive	inactive	inactive	inactive	inactive	inactive	inactive	inactive	inactive	inactive	inactive	inactive	inactive	inactive	inactive	inactive
O=C(O)CNC(=O)c1ccc([N+](=O)[O-])cc1	inactive	inactive	inactive		inactive	inactive	inactive	inactive	inactive	inactive	inactive	inactive	inactive	inactive	inactive	inactive
CN(C)c1cccc(O)c1	inactive	inactive	inactive	inactive		inactive	inactive	inactive	inactive	inactive	inactive	inactive	inactive	inactive	inactive	inactive
CC(=O)c1ccc([N+](=O)[O-])cc1	inactive	inactive	inactive	inactive	inactive	inactive	inactive	inactive	inactive	inactive	inactive	inactive	inactive	inactive	inactive	inactive
CC(=O)CCc1ccccc1	inactive	inactive	inactive	inactive	inactive	inactive	inactive	inactive		inactive	inactive	inactive	inactive	inactive	inactive	inactive
CCCCC(CC)CO (stereo not drawn)	inactive	inactive	inactive	inactive	inactive	inactive	inactive		inactive	inactive	inactive	inactive	inactive	inactive	inactive	inactive

Structure (SMILES)	Potency [1]	Potency [2]	Potency [3]	Potency [4]	Potency [5]	Potency [6]	Potency [7]	Potency [8]	Potency [9]	Potency [10]	Potency [11]	Potency [12]	outcome [13]	Potency [14]	outcome [15]	Potency [16]
CCOC(=O)C(C)C(C)=O (stereo not drawn)	inactive	inactive	inactive	inactive	inactive	inactive	inactive	inactive	inactive	inactive	inactive	inactive	inactive	inactive	inactive	inactive
COC(=O)c1ccccc1	inactive	inactive	inactive	inactive	inactive	inactive	inactive	inactive	inactive	inactive	inactive	inactive	inactive	inactive	inactive	inactive
c1ccc(Nc2ccccc2)cc1	inactive	inactive	inactive	inactive	inactive	inactive	inactive	inactive	inactive	inactive	inactive	inactive	inactive	inactive	inactive	inactive
CC(=O)OC(C)=O	inactive	inactive	inactive	inactive	inactive	inactive	inactive		inactive	inactive	inactive	inactive	inactive	inactive	inactive	inactive
O=[N+]([O-])c1c(Cl)cc(Cl)cc1Cl	inactive	inactive	inactive	inactive		inactive	inactive	inactive	inactive	inactive	inactive	inactive	inactive	inactive	inactive	inactive
CC(C)(O)C(=O)O	inactive	inactive	inactive	inactive	inactive	inactive	inactive	inactive		inactive	inactive	inactive	inactive	inactive	inactive	inactive
O=[N+]([O-])c1ccccc1CCO	inactive	inactive	inactive	inactive	inactive	inactive	inactive	inactive	inactive	inactive	inactive	inactive	inactive	inactive	inactive	inactive
Cc1ccc([N+](=O)[O-])c(N)c1	inactive	inactive	inactive	inactive	inactive	inactive	inactive	inactive		inactive	inactive	inactive	inactive	inactive	inactive	inactive
Clc1ccc(Cl)c(Cl)c1Cl	inactive	inactive	inactive	inactive	inactive	inactive	inactive		inactive	inactive	inactive	inactive	inactive	inactive	inactive	inactive
O=Cc1ccccc1Cl	inactive	inactive	inactive	inactive	inactive	inactive	inactive		inactive	inactive	inactive	inactive	inactive	inactive	inactive	inactive
CCC(C)O (stereo not drawn)	inactive	inactive	inactive	inactive	inactive	inactive	inactive		inactive	inactive	inactive	inactive	inactive	inactive	inactive	inactive
Cc1ccccc1Br	inactive	inactive	inactive		inactive	inactive	inactive	inactive	inactive	inactive	inactive	inactive	inactive	inactive	inactive	
CCCOCC(C)O (stereo not drawn)	inactive	inactive	inactive	inactive	inactive	inactive	inactive	inactive	inactive	inactive	inactive	inactive	inactive	inactive	inactive	inactive
CCCCC=O	inactive	inactive	inactive	inactive		inactive	inactive		inactive	inactive	inactive	inactive	inactive	inactive	inactive	inactive
CC1CCC2CC1C2(C)C (stereo not drawn)	inactive	inactive	inactive	inactive	inactive	inactive	inactive		inactive	inactive	inactive	inactive	inactive	inactive	inactive	inactive
COc1cccc(N)c1	inactive	inactive	inactive	inactive	inactive	inactive	inactive	inactive		inactive	inactive	inactive	inactive	inactive	inactive	inactive
O=C(O)c1ccccc1Cl	inactive	inactive	inactive	inactive	inactive	inactive	inactive	inactive	inactive	inactive	inactive	inactive	inactive	inactive	inactive	inactive
CCCC=O	inactive	inactive	inactive	inactive	inactive	inactive	inactive	inactive	inactive	inactive	inactive	inactive	inactive	inactive	inactive	inactive
Nc1nc(CC(=O)O)cs1	inactive	inactive		inactive	inactive	inactive	inactive		inactive	inactive	inactive	inactive	inactive	inactive	inactive	inactive
O=C(O)c1ccc(CO)o1	inactive	inactive		inactive			inactive	inactive		inactive	inactive		inactive	inactive	inactive	inactive
COC(=O)CCCC(=O)OC	inactive	inactive	inactive		inactive	inactive	inactive	inactive	inactive	inactive	inactive	inactive	inactive		inactive	inactive
O=C(O)c1ccccc1[N+](=O)[O-]	inactive	inactive	inactive			inactive	inactive	inactive	inactive	inactive	inactive	inactive	inactive	inactive	inactive	inactive
